The values below come from PubChem BioAssay (NCI).

Some test systems named below: NCI-H23 lung; NCI-H226 lung; NCI-H322M lung; HOP-62 NSCLC; NCI-H460 lung; HOP-92 NSCLC; NCI-H522 lung; A549/ATCC NSCLC; 786-0 renal; COLO 205 colon; DU-145 prostate; K-562 leukemia; MALME-3M melanoma; MDA-MB-231 breast; RXF 393 renal; SF-268 CNS; SF-295 CNS; SF-539 CNS; UACC-257 melanoma; M14 melanoma.
Holding throughout (experiment): NCI-60 one-dose screen, 48 h (100 = growth as untreated, 0 = no growth, -100 = all killed)
Holding throughout (settings): 10 µM unless noted

This is part of a sample that, as a whole, favours compounds with a hit. Of some 83,000 tested, about 20% had one in any assay.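 Growth was measured after 48 h exposure to one concentration of compound in 96-well plates. Values under 10 count as active.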 A number with no mark means an inactive call. The source made the active and inactive calls.

For the molecule `CCCN1C=C/C(=C\C(=O)n2ccc3ccccc32)c2ccccc21`, the growth in the test with NCI-H23 lung was 72.9%; in the test on NCI-H226 lung, 75.1%; in the test on NCI-H322M lung, 80.2%; in the test on HOP-62 NSCLC it was 94.6%; in the test with NCI-H460 lung, 94.5%; with HOP-92 NSCLC, 47.9%. Moreover, the growth in the test with NCI-H522 lung is 78.4%; in the test with A549/ATCC NSCLC, 84.9%; with 786-0 renal, 103%; in the test with COLO 205 colon it was 96.4%; in the test with DU-145 prostate it was 87.7%; in the test with K-562 leukemia, 56.9%. Besides, the growth in the test on MALME-3M melanoma is 104%; in the test with MDA-MB-231 breast it was 76.2%; in the test with RXF 393 renal it was 97.6%; with SF-268 CNS, 96.4%; in the test on SF-295 CNS it was 83.1%; in the test with SF-539 CNS it was 88.2%. Besides, the growth was 102% in the test with UACC-257 melanoma and 95.4% in the test on M14 melanoma.

As for `CC(=O)C1=C(C)NC(NNc2ccccc2)=NC1c1ccc([N+](=O)[O-])cc1` (stereo not given), the growth in the test with NCI-H23 lung was 95.3%; in the test on NCI-H226 lung it was 96.7%; in the test on NCI-H322M lung it was 84.6%; with HOP-62 NSCLC, 113%; in the test with NCI-H460 lung it was 99.9%; with HOP-92 NSCLC, 99.7%. Also, the growth in the test with NCI-H522 lung is 76.9%; in the test on A549/ATCC NSCLC, 88.1%; with 786-0 renal, 97.8%; in the test with COLO 205 colon, 106%; in the test with DU-145 prostate, 99.4%; in the test with K-562 leukemia, 49%. For the same molecule, the growth with MALME-3M melanoma was 116%; in the test with MDA-MB-231 breast, 88.1%; in the test on RXF 393 renal it was 102%; in the test on SF-268 CNS, 80.7%; in the test on SF-295 CNS it was 87.4%; in the test on SF-539 CNS it was 99.9%. Besides, the growth in the test with UACC-257 melanoma is 104%; in the test with M14 melanoma, 101%.

As to `O=C(N/N=C/c1cc2ccccc2nc1Cl)c1cc(-c2nc3ccccc3[nH]2)nc2ccccc12`, the growth in the test with NCI-H23 lung is 96.2%; in the test on NCI-H226 lung, 100%; in the test on NCI-H322M lung, 99.9%; in the test with HOP-62 NSCLC, 97.9%; in the test with NCI-H460 lung it was 104%; in the test with HOP-92 NSCLC, 72.4%. In addition, the growth with NCI-H522 lung was 83.6%; in the test on A549/ATCC NSCLC, 95.1%; in the test on 786-0 renal it was 85.3%; in the test on COLO 205 colon, 98.3%; in the test with DU-145 prostate it was 87.7%; with K-562 leukemia it was 83.6%. The growth with MALME-3M melanoma is 124%; in the test on MDA-MB-231 breast, 99%; with RXF 393 renal, 96.2%; with SF-268 CNS, 87.8%; in the test with SF-295 CNS, 89.7%; in the test with SF-539 CNS, 103%. Besides, the growth was 118% in the test on UACC-257 melanoma and 109% in the test with M14 melanoma.

As to `CN1CCN(CCNc2nc(-c3cccc(NS(=O)(=O)c4cccc5c(N(C)C)cccc45)c3)cs2)CC1`, the growth in the test on NCI-H23 lung is 51.9%; in the test on NCI-H226 lung it was 66.3%; in the test with NCI-H322M lung it was 85.8%; in the test with HOP-62 NSCLC, 82%; with NCI-H460 lung, 70.7%; in the test on HOP-92 NSCLC, 39.7%. In addition, the growth with NCI-H522 lung is 69.4%; in the test with A549/ATCC NSCLC, 69.6%; with 786-0 renal, 60.8%; with COLO 205 colon, 85.6%; in the test with DU-145 prostate, 81.8%; in the test on K-562 leukemia it was 10.6%. Further, the growth in the test with MALME-3M melanoma was 44%; with MDA-MB-231 breast, 64.8%; in the test on RXF 393 renal, 61.6%; with SF-268 CNS, 82.7%; in the test on SF-295 CNS, 42.6%; with SF-539 CNS, 68.1%. Further, the growth in the test on UACC-257 melanoma was 53.9%; with M14 melanoma, 62.9%.

With `COc1ccccc1/C=C1\Oc2ccc(O)c(O)c2C1=O`, the growth is 93.2% with NCI-H23 lung; 110% in the test on NCI-H226 lung; 102% in the test on NCI-H322M lung; 99.9% in the test with HOP-62 NSCLC; 101% in the test with NCI-H460 lung; 103% with HOP-92 NSCLC. Further, the growth in the test with NCI-H522 lung was 89.1%; in the test on A549/ATCC NSCLC, 101%; in the test on 786-0 renal, 94.1%; in the test with COLO 205 colon it was 116%; in the test on DU-145 prostate, 98.4%; in the test with K-562 leukemia it was 95.6%. For the same molecule, the growth in the test with MALME-3M melanoma was 102%; in the test on MDA-MB-231 breast it was 94.9%; in the test on RXF 393 renal it was 90.2%; in the test with SF-268 CNS, 102%; in the test on SF-295 CNS, 112%; in the test with SF-539 CNS, 91.8%. Besides, the figures for the growth in the test on UACC-257 melanoma and in the test with M14 melanoma were 101% and 95.4%, respectively.

For `CCCCOc1ccc(S(=O)(=O)N2CCN(c3nc(C)cc(N4CCOCC4)n3)CC2)cc1`, the growth with NCI-H23 lung is 41.7%; with NCI-H226 lung, 67.2%; with NCI-H322M lung, 62.2%; in the test with HOP-62 NSCLC it was 59%; with NCI-H460 lung, 1.22% (active); in the test on HOP-92 NSCLC, 18.2%. The growth with NCI-H522 lung is 88.8%; in the test with A549/ATCC NSCLC, 27.3%; in the test with 786-0 renal it was 33.4%; in the test on COLO 205 colon, 5.81% (active); in the test with DU-145 prostate, 16.6%; with K-562 leukemia it was 44.3%. Besides, the growth in the test with MALME-3M melanoma was 107%; with MDA-MB-231 breast, 3.79% (active); in the test with RXF 393 renal, 85%; in the test with SF-268 CNS, 3.91% (active); in the test on SF-295 CNS, -22.5% (active); with SF-539 CNS, 75.9%. Moreover, the figures for the growth in the test on UACC-257 melanoma and in the test on M14 melanoma were -47.2% (active) and -15.9% (active), respectively.

Regarding `CC(=O)OC[C@]12CC[C@@H](C(=O)/C=C/c3cccnc3)[C@@H]1[C@H]1CC[C@@H]3[C@@]4(C)CC[C@H](OC(C)=O)C(C)(C)[C@@H]4CC[C@@]3(C)[C@]1(C)CC2`, the growth with NCI-H23 lung was 1.02% (active); in the test on NCI-H226 lung, -70.5% (active); with NCI-H322M lung it was 53.5%; in the test with HOP-62 NSCLC it was 28.1%; with NCI-H460 lung, 7.8% (active); in the test on HOP-92 NSCLC, -29.1% (active). The growth in the test on NCI-H522 lung is -20.3% (active); in the test on A549/ATCC NSCLC, 23.1%; in the test with 786-0 renal, 27.2%; with COLO 205 colon, -18.6% (active); in the test on DU-145 prostate, 45.7%; in the test on K-562 leukemia it was 13.1%. In addition, the growth is -66.3% (active) in the test with MALME-3M melanoma; -40.5% (active) in the test with MDA-MB-231 breast; -71.6% (active) in the test with RXF 393 renal; 42.2% with SF-268 CNS; 29.7% with SF-295 CNS; -52.7% (active) in the test with SF-539 CNS. Besides, the results for the growth in the test on UACC-257 melanoma and in the test on M14 melanoma were -4.75% (active) and 12.2%, respectively.

As for `Cc1ccc2c(n1)C(=O)C(Cl)=C(Nc1cccc(C(F)(F)F)c1)C2=O`, the growth with NCI-H23 lung is 52.3%; in the test on NCI-H226 lung, 73.3%; in the test with NCI-H322M lung, 108%; in the test on HOP-62 NSCLC, 141%; with NCI-H460 lung it was 101%; with HOP-92 NSCLC, 107%. Also, the growth in the test with NCI-H522 lung was -28.8% (active); in the test on A549/ATCC NSCLC it was 105%; in the test with 786-0 renal, 85.8%; in the test with COLO 205 colon, 106%; in the test on DU-145 prostate it was 98.7%; in the test on K-562 leukemia it was 3.08% (active). The growth in the test on MALME-3M melanoma is -5.42% (active); in the test with MDA-MB-231 breast, 54.7%; with RXF 393 renal, -1.18% (active); with SF-268 CNS it was 100%; with SF-295 CNS, 110%; in the test with SF-539 CNS, 106%. Further, the growth in the test on UACC-257 melanoma is -4.17% (active); in the test with M14 melanoma, 80.4%.
